Source: PubChem BioAssay (NCI)
About 79,000 compounds went through this panel and 15% of them were active in at least one assay; those are over-represented in the sample as a whole. Values without a mark were called inactive. Calls of active or inactive are those of the source. Rule as the data show it: active = growth inhibition above about 70%; inactive = the rest.

assay: NCI Yeast Anticancer Drug Screen. Data for the sgs1 mgt1 strain (AID 161);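 also: 0% = growth of cultures given vehicle only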; settings: S. cerevisiae sgs1 mgt1 strain, at 50.0 µM (retest, dose inferred, filed as 5.0), active compounds read high
In short: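 Test agents were incubated with a DNA-repair-mutant yeast strain. Growth was then read and compared against vehicle-treated controls.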

SMILES | growth inhibition
COc1ccc(N=Cc2cc(Br)cc(Br)c2O)cc1.COc1ccc(N=Cc2cc(Br)cc(Br)c2O)cc1.[Co] | 85% (active)
O=C(/C=C/C(=O)N1CCCC1)N1CCCC1 | 3%
O=S(c1ccccc1)c1c(Cl)c(Cl)nc(Cl)c1Cl (stereo not drawn) | 99% (active)
CSc1nc(N)c2cnn(C3OC(CO)C(O)C3O)c2n1 (stereo not drawn) | -6%
COc1cccc(C=O)c1O | 29%
Cn1c(=O)c2c(ncn2CCCCOc2ccc3c(c2)[n+]([O-])nc(N)[n+]3[O-])n(C)c1=O | 34%
Cn1ncc2c(Nc3cccc(Cl)c3)nc(Nc3cccc(Cl)c3)nc21 | 98% (active)
Cc1cc(C)n2nc(N)c(C#N)c2c1C#N | 8%
COc1ccc(C2c3cc4c(cc3OC(O)C2C)OCO4)cc1 (stereo not drawn) | 78% (active)
Nc1ccccc1[S][Sn]([c]1ccccc1)([c]1ccccc1)[c]1ccccc1 | 99% (active)
Cn1c(Sc2ccc(-c3cccnc3)n2C)ccc1-c1cccnc1 | 97% (active)
Nc1nnc(-c2cc(=O)c3cc(Cl)ccc3o2)s1 | 6%
COc1ccc(CNc2nc3cc(C(F)(F)F)ccc3nc2C)cc1OC | 38%
CC(=O)OCC1CC2OC2CC1C (stereo not drawn) | 7%
CCCCN(CCCC)CC(O)c1cc(-c2ccc(Cl)cc2)nc2cc(C)ccc12 (stereo not drawn) | 99% (active)
NC(=S)n1nc(-c2ccccc2)c(N=Nc2ccccc2Cl)c1-c1ccccc1 | 83% (active)
CCCCCCCCCCCCN(CCO)CCO | 96% (active)
CC(C)CCSc1ncnc2nc[nH]c12 | 1%
O=C(c1ccccc1)c1cccc2ccccc12 | 30%
O=C1C(c2c[nH]c3ccccc23)=Nc2ccc(Br)cc21 | 29%

SMILES | growth inhibition
COc1cccc(CCCNC(=O)Cc2ccccc2CO)c1 | 12%
C/C(=N\NC(=S)N1CCN(C2CCCCC2)CC1)c1ccccn1 | 98% (active)
CN(C)CCOC(=O)C1(CCC2CCCCC2)CCCCC1 | 57%
O=c1c(Cl)cc2nc3ccccc3sc-2c1Cl | 79% (active)
COc1ccc2nc(NC(=O)Nc3c(Cl)cccc3Cl)sc2c1 | 99% (active)
Cc1c[nH]c2nc(C)n(-c3ccccc3)c(=N)c12 | 3%
O=C(C1=NNC(c2ccccc2)C1C(=O)c1ccccc1)c1ccccc1 (stereo not drawn) | 84% (active)
CCOC(=O)N1CCN(C=S)CC1 | -17%
COC(=O)N(C[C@@H]1C=CCCC1)c1ccccc1I | 63%
N=c1ccc2c(c1)[nH]c1c3ccccc3[nH]c3cccc2c31 | 98% (active)
CC1(C)[C@H]2CC[C@]1(C)[C@H](OC(=O)NNC(=O)O[C@@H]1C[C@@H]3CC[C@@]1(C)C3(C)C)C2 | 35%
N#CC1(C#N)C(C#N)(C#N)C12CCCCCC2 | 99% (active)
CCOP(=O)(OCC)OC1c2[nH]ccc2-c2cc(C(=O)OC)[nH]c2C1OC (stereo not drawn) | 17%
O=[N+]([O-])/C(=C\c1cccs1)c1ccccc1 | 99% (active)
Cc1ccccc1NC(=O)C(=O)C(C#N)c1c(Cl)cccc1Cl (stereo not drawn) | 2%
O=C1c2c(F)c(F)c(F)c(F)c2SC2=NCCN12 | 97% (active)
CCCC(C)OC(=O)Nc1cccc(Cl)c1 (stereo not drawn) | -10%
Nc1nc(SCc2ccccc2)c2ncn(CCCl)c2n1 | 1%
CCCCOC(=O)c1nc(N(CC2CCCCC2)C(=O)NC)sc1NC(=O)NC | 97% (active)

same assay, conditions: S. cerevisiae sgs1 mgt1 strain, at 50.0 µM, active compounds read high

SMILES | growth inhibition
COc1ccc(N=Cc2cc(Br)cc(Br)c2O)cc1.COc1ccc(N=Cc2cc(Br)cc(Br)c2O)cc1.[Co] | 90.6% (active)
O=C(/C=C/C(=O)N1CCCC1)N1CCCC1 | 14.8%
O=S(c1ccccc1)c1c(Cl)c(Cl)nc(Cl)c1Cl (stereo not drawn) | 99.5% (active)
CSc1nc(N)c2cnn(C3OC(CO)C(O)C3O)c2n1 (stereo not drawn) | 15.2%
COc1cccc(C=O)c1O | 17.5%
Cn1c(=O)c2c(ncn2CCCCOc2ccc3c(c2)[n+]([O-])nc(N)[n+]3[O-])n(C)c1=O | 69.9%
Cn1ncc2c(Nc3cccc(Cl)c3)nc(Nc3cccc(Cl)c3)nc21 | 96.2% (active)
Cc1cc(C)n2nc(N)c(C#N)c2c1C#N | 0.85%
COc1ccc(C2c3cc4c(cc3OC(O)C2C)OCO4)cc1 (stereo not drawn) | 98.3% (active)
Nc1ccccc1[S][Sn]([c]1ccccc1)([c]1ccccc1)[c]1ccccc1 | 98.5% (active)
Cn1c(Sc2ccc(-c3cccnc3)n2C)ccc1-c1cccnc1 | 97.5% (active)
Nc1nnc(-c2cc(=O)c3cc(Cl)ccc3o2)s1 | 20.1%
COc1ccc(CNc2nc3cc(C(F)(F)F)ccc3nc2C)cc1OC | 91.4% (active)
CC(=O)OCC1CC2OC2CC1C (stereo not drawn) | 70.4% (active)
CCCCN(CCCC)CC(O)c1cc(-c2ccc(Cl)cc2)nc2cc(C)ccc12 (stereo not drawn) | 99.6% (active)
NC(=S)n1nc(-c2ccccc2)c(N=Nc2ccccc2Cl)c1-c1ccccc1 | 72.9% (active)
CCCCCCCCCCCCN(CCO)CCO | 89.5% (active)
CC(C)CCSc1ncnc2nc[nH]c12 | 63%
O=C(c1ccccc1)c1cccc2ccccc12 | 52.2%
O=C1C(c2c[nH]c3ccccc23)=Nc2ccc(Br)cc21 | 73% (active)

SMILES | growth inhibition
COc1cccc(CCCNC(=O)Cc2ccccc2CO)c1 | -13.8%
C/C(=N\NC(=S)N1CCN(C2CCCCC2)CC1)c1ccccn1 | 98.5% (active)
CN(C)CCOC(=O)C1(CCC2CCCCC2)CCCCC1 | 60.5%
O=c1c(Cl)cc2nc3ccccc3sc-2c1Cl | 83.8% (active)
COc1ccc2nc(NC(=O)Nc3c(Cl)cccc3Cl)sc2c1 | 99% (active)
Cc1c[nH]c2nc(C)n(-c3ccccc3)c(=N)c12 | 2.5%
O=C(C1=NNC(c2ccccc2)C1C(=O)c1ccccc1)c1ccccc1 (stereo not drawn) | 79% (active)
CCOC(=O)N1CCN(C=S)CC1 | 57.7%
COC(=O)N(C[C@@H]1C=CCCC1)c1ccccc1I | 89.6% (active)
N=c1ccc2c(c1)[nH]c1c3ccccc3[nH]c3cccc2c31 | 89.1% (active)
CC1(C)[C@H]2CC[C@]1(C)[C@H](OC(=O)NNC(=O)O[C@@H]1C[C@@H]3CC[C@@]1(C)C3(C)C)C2 | 53%
N#CC1(C#N)C(C#N)(C#N)C12CCCCCC2 | 99.5% (active)
CCOP(=O)(OCC)OC1c2[nH]ccc2-c2cc(C(=O)OC)[nH]c2C1OC (stereo not drawn) | 83.2% (active)
O=[N+]([O-])/C(=C\c1cccs1)c1ccccc1 | 99.5% (active)
Cc1ccccc1NC(=O)C(=O)C(C#N)c1c(Cl)cccc1Cl (stereo not drawn) | 25.6%
O=C1c2c(F)c(F)c(F)c(F)c2SC2=NCCN12 | 76.5% (active)
CCCC(C)OC(=O)Nc1cccc(Cl)c1 (stereo not drawn) | 98.9% (active)
Nc1nc(SCc2ccccc2)c2ncn(CCCl)c2n1 | 17.6%
CCCCOC(=O)c1nc(N(CC2CCCCC2)C(=O)NC)sc1NC(=O)NC | 8.7%
